Eleven sequences from article PMC11006913 can be followed below.

Residue numbers refer to the chain shown, from its start.

Holding throughout (assay): PBM; 200 nM protein, PBS
Holding throughout (conditions): dsDNA, one strand shown

The target in experiment [1] is NKX2-5 (Homo sapiens, UniProt P52952 125-210, R139K).
For experiment [2], the target named is T1, NKX2-4 (Homo sapiens, UniProt Q9H2Z4 175-261, P217L).
T1 sequence: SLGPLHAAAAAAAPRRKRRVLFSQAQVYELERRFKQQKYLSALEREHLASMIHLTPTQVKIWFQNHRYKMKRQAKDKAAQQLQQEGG

Experiment [3] concerns the target T2, NKX2-4 (Homo sapiens, UniProt Q9H2Z4 175-261, T231S).
T2 sequence: T1 sequence with L43P, T57S

Experiment [4] has as its target T3, NKX2-4 (Homo sapiens, UniProt Q9H2Z4 175-261).
T3 sequence: T1 sequence with L43P

The target in experiment [5] is T4, NKX2-6 (Homo sapiens, UniProt A6NCS4 118-204).
T4 sequence: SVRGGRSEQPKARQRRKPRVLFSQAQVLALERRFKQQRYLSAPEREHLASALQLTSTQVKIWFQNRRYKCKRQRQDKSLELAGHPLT

In experiment [6] the target is T5, NKX2-4 (Homo sapiens, UniProt Q9H2Z4 175-261, R246Q).
T5 sequence: T1 sequence with L43P, R72Q

In experiment [7] the target is T6, NKX2-6 (Homo sapiens, UniProt A6NCS4 118-204, F151L).
T6 sequence: T4 sequence with F34L

The target of experiment [8] is NKX2-5 (Homo sapiens, UniProt P52952 125-210).
Experiment [9] deals with T7, VENTX (Homo sapiens, UniProt O95231 78-163, R121Q).
T7 sequence: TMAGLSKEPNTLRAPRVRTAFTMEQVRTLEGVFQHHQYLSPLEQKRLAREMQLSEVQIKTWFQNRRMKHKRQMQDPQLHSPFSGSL

Experiment [10] addresses T8, VENTX (Homo sapiens, UniProt O95231 78-163).
T8 sequence: T7 sequence with Q44R

Experiment [11] has as its target T9, VENTX (Homo sapiens, UniProt O95231 78-163, Y115F).
T9 sequence: T7 sequence with Y38F, Q44R

Experiment [12] has as its target ALX1 (Homo sapiens, UniProt Q15699 118-204, L144V).
Experiment [13] concerns the target ALX1 (Homo sapiens, UniProt Q15699 118-204, L144R).
In experiment [14] the target is ALX1 (Homo sapiens, UniProt Q15699 118-204).
Experiment [15] concerns the target T10, NKX2-6 (Homo sapiens, UniProt A6NCS4 118-204, R150C).
T10 sequence: T4 sequence with R33C

Chain of NKX2-5 (Homo sapiens, UniProt P52952 125-210) (P52952 125-210): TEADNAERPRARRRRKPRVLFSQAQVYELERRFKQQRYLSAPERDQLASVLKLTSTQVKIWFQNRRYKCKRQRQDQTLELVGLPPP
Chain of NKX2-5 (Homo sapiens, UniProt P52952 125-210, R139K) (P52952 125-210 R139K): as the sequence (P52952 125-210) above, with R15K counted along it
Chain of ALX1 (Homo sapiens, UniProt Q15699 118-204, L144V) (Q15699 118-204 L144V): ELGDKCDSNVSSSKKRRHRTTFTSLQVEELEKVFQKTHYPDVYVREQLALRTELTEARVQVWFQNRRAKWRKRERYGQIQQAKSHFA
Chain of ALX1 (Homo sapiens, UniProt Q15699 118-204) (Q15699 118-204): as the sequence (Q15699 118-204 L144V) above, with V27L counted along it
Chain of ALX1 (Homo sapiens, UniProt Q15699 118-204, L144R) (Q15699 118-204 L144R): as the sequence (Q15699 118-204 L144V) above, with V27R counted along it

For the sequence GTCAAGTA, the binding signal in experiment [1] was 12.3 upbm affinity estimate (log intensity, higher = more binding, comparable within an allelic series); in experiment [2] it was 12.5 upbm affinity estimate (log intensity, higher = more binding, comparable within an allelic series); in [3], 12.8 upbm affinity estimate (log intensity, higher = more binding, comparable within an allelic series); in [4], 12.3 upbm affinity estimate (log intensity, higher = more binding, comparable within an allelic series); in experiment [5], 13.4 upbm affinity estimate (log intensity, higher = more binding, comparable within an allelic series); in experiment [6] it was 13 upbm affinity estimate (log intensity, higher = more binding, comparable within an allelic series). Further, the binding signal in experiment [7] was 10.5 upbm affinity estimate (log intensity, higher = more binding, comparable within an allelic series); in experiment [8], 12.2 upbm affinity estimate (log intensity, higher = more binding, comparable within an allelic series).

Take CGTGCACG: the binding signal in experiment [1] is 8.84 upbm affinity estimate (log intensity, higher = more binding, comparable within an allelic series); in [8], 8.84 upbm affinity estimate (log intensity, higher = more binding, comparable within an allelic series).

As to ACGGCCTG, the binding signal in [1] was 8.92 upbm affinity estimate (log intensity, higher = more binding, comparable within an allelic series); in experiment [2], 9.73 upbm affinity estimate (log intensity, higher = more binding, comparable within an allelic series); in [3] it was 9.59 upbm affinity estimate (log intensity, higher = more binding, comparable within an allelic series); in experiment [4], 9.65 upbm affinity estimate (log intensity, higher = more binding, comparable within an allelic series); in [6], 9.71 upbm affinity estimate (log intensity, higher = more binding, comparable within an allelic series); in experiment [8], 8.81 upbm affinity estimate (log intensity, higher = more binding, comparable within an allelic series).

With CCAGCCAG, the binding signal was 8.68 upbm affinity estimate (log intensity, higher = more binding, comparable within an allelic series) in [1] and 8.64 upbm affinity estimate (log intensity, higher = more binding, comparable within an allelic series) in [8].

CCTGGGCC: the binding signal was 8.72 upbm affinity estimate (log intensity, higher = more binding, comparable within an allelic series) in [1]; 7.97 upbm affinity estimate (log intensity, higher = more binding, comparable within an allelic series) in [9]; 8.01 upbm affinity estimate (log intensity, higher = more binding, comparable within an allelic series) in experiment [10]; 7.99 upbm affinity estimate (log intensity, higher = more binding, comparable within an allelic series) in experiment [11]; 8.87 upbm affinity estimate (log intensity, higher = more binding, comparable within an allelic series) in experiment [8].

As to CACGGGCC, the binding signal is 8.73 upbm affinity estimate (log intensity, higher = more binding, comparable within an allelic series) in experiment [1]; 7.96 upbm affinity estimate (log intensity, higher = more binding, comparable within an allelic series) in experiment [9]; 8.01 upbm affinity estimate (log intensity, higher = more binding, comparable within an allelic series) in experiment [10]; 7.92 upbm affinity estimate (log intensity, higher = more binding, comparable within an allelic series) in [11]; 8.71 upbm affinity estimate (log intensity, higher = more binding, comparable within an allelic series) in experiment [8].

In the case of ACACTTCA, the binding signal in experiment [1] was 12.3 upbm affinity estimate (log intensity, higher = more binding, comparable within an allelic series); in experiment [2], 12.6 upbm affinity estimate (log intensity, higher = more binding, comparable within an allelic series); in [3], 13 upbm affinity estimate (log intensity, higher = more binding, comparable within an allelic series); in experiment [4], 12.5 upbm affinity estimate (log intensity, higher = more binding, comparable within an allelic series); in experiment [5], 13.3 upbm affinity estimate (log intensity, higher = more binding, comparable within an allelic series); in experiment [6], 13.1 upbm affinity estimate (log intensity, higher = more binding, comparable within an allelic series). Also, the binding signal in experiment [7] is 10.8 upbm affinity estimate (log intensity, higher = more binding, comparable within an allelic series); in experiment [8], 12.3 upbm affinity estimate (log intensity, higher = more binding, comparable within an allelic series).

CACTCGAA: the binding signal was 12 upbm affinity estimate (log intensity, higher = more binding, comparable within an allelic series) in experiment [1]; 12.5 upbm affinity estimate (log intensity, higher = more binding, comparable within an allelic series) in experiment [2]; 13 upbm affinity estimate (log intensity, higher = more binding, comparable within an allelic series) in [3]; 12.5 upbm affinity estimate (log intensity, higher = more binding, comparable within an allelic series) in [4]; 13.1 upbm affinity estimate (log intensity, higher = more binding, comparable within an allelic series) in experiment [6]; 11.9 upbm affinity estimate (log intensity, higher = more binding, comparable within an allelic series) in experiment [8].

For CGGTCGGC, the binding signal in experiment [1] was 8.67 upbm affinity estimate (log intensity, higher = more binding, comparable within an allelic series); in experiment [9], 8.16 upbm affinity estimate (log intensity, higher = more binding, comparable within an allelic series); in experiment [10], 8.35 upbm affinity estimate (log intensity, higher = more binding, comparable within an allelic series); in experiment [11], 8.29 upbm affinity estimate (log intensity, higher = more binding, comparable within an allelic series); in experiment [12], 6.28 upbm affinity estimate (log intensity, higher = more binding, comparable within an allelic series); in experiment [13] it was 6.31 upbm affinity estimate (log intensity, higher = more binding, comparable within an allelic series). The binding signal in experiment [14] was 6.46 upbm affinity estimate (log intensity, higher = more binding, comparable within an allelic series); in experiment [8], 8.65 upbm affinity estimate (log intensity, higher = more binding, comparable within an allelic series).

On to CCGACCTC, for which the binding signal in [1] is 8.77 upbm affinity estimate (log intensity, higher = more binding, comparable within an allelic series); in experiment [9], 7.98 upbm affinity estimate (log intensity, higher = more binding, comparable within an allelic series); in [10] it was 7.99 upbm affinity estimate (log intensity, higher = more binding, comparable within an allelic series); in [11], 8.1 upbm affinity estimate (log intensity, higher = more binding, comparable within an allelic series); in experiment [8], 8.83 upbm affinity estimate (log intensity, higher = more binding, comparable within an allelic series).

Turning to TACTTGAA, the binding signal in experiment [1] is 12.6 upbm affinity estimate (log intensity, higher = more binding, comparable within an allelic series); in experiment [2] it was 12.7 upbm affinity estimate (log intensity, higher = more binding, comparable within an allelic series); in experiment [3], 13.2 upbm affinity estimate (log intensity, higher = more binding, comparable within an allelic series); in experiment [4], 12.6 upbm affinity estimate (log intensity, higher = more binding, comparable within an allelic series); in experiment [15] it was 11.6 upbm affinity estimate (log intensity, higher = more binding, comparable within an allelic series); in experiment [5] it was 13.4 upbm affinity estimate (log intensity, higher = more binding, comparable within an allelic series). Besides, the binding signal in [6] is 13.3 upbm affinity estimate (log intensity, higher = more binding, comparable within an allelic series); in experiment [7] it was 10.8 upbm affinity estimate (log intensity, higher = more binding, comparable within an allelic series); in experiment [8], 12.5 upbm affinity estimate (log intensity, higher = more binding, comparable within an allelic series).
